# Experimental data from article PMC5540273 (PLoS ONE, 2017).
# Like-named read-outs stand apart in the source and are kept apart here.
# Key:
# [1] = system: FLT1; conditions: concentration: 1 μM, replicates: in singlicate; n = 1
# [2] = system: FLT3-autoinhibited; conditions: concentration: 1 μM, replicates: in singlicate; n = 1
# [3] = system: FLT3; conditions: concentration: 1 μM, replicates: in singlicate; n = 1
# [4] = system: FLT4; conditions: concentration: 1 μM, replicates: in singlicate; n = 1
# [5] = system: FRK; conditions: concentration: 1 μM, replicates: in singlicate; n = 1
# [6] = system: FYN; conditions: concentration: 1 μM, replicates: in singlicate; n = 1
# [7] = system: GAK; conditions: concentration: 1 μM, replicates: in singlicate; n = 1
# [8] = system: T1, GCN2(Kin.Dom.2,S808G); conditions: concentration: 1 μM, replicates: in singlicate; n = 1
# T1 construct: gene EIF2AK4
# [9] = system: GRK1; conditions: concentration: 1 μM, replicates: in singlicate; n = 1
# [10] = system: T2, GRK2; conditions: concentration: 1 μM, replicates: in singlicate; n = 1
# T2 construct: gene ADRBK1
# [11] = system: T3, GRK3; conditions: concentration: 1 μM, replicates: in singlicate; n = 1
# T3 construct: gene ADRBK2
# [12] = system: GRK4; conditions: concentration: 1 μM, replicates: in singlicate; n = 1
# [13] = system: GRK7; conditions: concentration: 1 μM, replicates: in singlicate; n = 1
# [14] = system: GSK3A; conditions: concentration: 1 μM, replicates: in singlicate; n = 1
# [15] = system: GSK3B; conditions: n = 1
# [16] = system: T4, HASPIN; conditions: concentration: 1 μM, replicates: in singlicate; n = 1
# T4 construct: gene GSG2
# [17] = system: HCK; conditions: concentration: 1 μM, replicates: in singlicate; n = 1
# [18] = system: HIPK1; conditions: concentration: 1 μM, replicates: in singlicate; n = 1
# [19] = system: HIPK2; conditions: concentration: 1 μM, replicates: in singlicate; n = 1
# [20] = system: HIPK3; conditions: concentration: 1 μM, replicates: in singlicate; n = 1
# [21] = concentration: 1 μM, replicates: in singlicate
# 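Note: KINOMEscan kinase panel screen.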
smiles,measurement,setting,value
O=c1cc(N2CCOCC2)nc2n(Cc3ccccc3F)ccn12 [GSK2297428],%Inh,[1],24%
same,%Inh,[2],0%
same,%Inh,[3],0%
same,%Inh,[4],2%
same,%Inh,[5],20%
same,%Inh,[6],0%
same,%Inh,[7],0%
same,%Inh,[8],0%
same,%Inh,[9],0%
same,%Inh,[10],0%
same,%Inh,[11],0%
same,%Inh,[12],0%
same,%Inh,[13],0%
same,%Inh,[14],80%
same,%Inh,[15]; [21],3%
same,%Inh,[16],35%
same,%Inh,[17],0%
same,%Inh,[18],33%
same,%Inh,[19],0%
same,%Inh,[20],35%
CC(C)c1cc(-c2ccc3c(N)n[nH]c3c2)nc(N)n1 [GSK2250882],%Inh,[1],4%
same,%Inh,[2],0%
same,%Inh,[3],0%
same,%Inh,[4],0%
same,%Inh,[5],0%
same,%Inh,[6],22%
same,%Inh,[7],13%
same,%Inh,[8],0%
same,%Inh,[9],0%
same,%Inh,[10],0%
same,%Inh,[11],0%
same,%Inh,[12],10%
same,%Inh,[13],0%
same,%Inh,[14],0%
same,%Inh,[15]; [21],0%
same,%Inh,[16],83%
same,%Inh,[17],0%
same,%Inh,[18],15%
same,%Inh,[19],0%
same,%Inh,[20],9%
Cn1cncc1-c1cc2c(Nc3ccc(OCc4ccccc4)cc3)ncnc2cn1 [GW281179],%Inh,[1],19%
same,%Inh,[2],0%
same,%Inh,[3],0%
same,%Inh,[4],0%
same,%Inh,[5],6%
same,%Inh,[6],28%
same,%Inh,[7],0%
same,%Inh,[8],1%
same,%Inh,[9],0%
same,%Inh,[10],9%
same,%Inh,[11],33%
same,%Inh,[12],0%
same,%Inh,[13],0%
same,%Inh,[14],8%
same,%Inh,[15]; [21],11%
same,%Inh,[16],0%
same,%Inh,[17],0%
same,%Inh,[18],0%
same,%Inh,[19],0%
same,%Inh,[20],0%
Cc1ccc(NC(=O)Nc2ccccc2)cc1-c1ccc(C(=O)Nc2ccncc2)cc1 [GSK1398471],%Inh,[1],32%
same,%Inh,[2],0%
same,%Inh,[3],36%
same,%Inh,[4],21%
same,%Inh,[5],61%
same,%Inh,[6],33%
same,%Inh,[7],4%
same,%Inh,[8],50%
same,%Inh,[9],2%
same,%Inh,[10],0%
same,%Inh,[11],0%
same,%Inh,[12],0%
same,%Inh,[13],0%
same,%Inh,[14],12%
same,%Inh,[15]; [21],11%
same,%Inh,[16],1%
same,%Inh,[17],0%
same,%Inh,[18],0%
same,%Inh,[19],0%
same,%Inh,[20],13%
COc1nccc(-c2c(-c3ccc(F)cc3)ncn2CCCN2CCOCC2)n1 [SB-282852],%Inh,[1],10%
same,%Inh,[2],4%
same,%Inh,[3],0%
same,%Inh,[4],0%
same,%Inh,[5],0%
same,%Inh,[6],0%
same,%Inh,[7],0%
same,%Inh,[8],1%
same,%Inh,[9],29%
same,%Inh,[10],2%
same,%Inh,[11],14%
same,%Inh,[12],23%
same,%Inh,[13],37%
same,%Inh,[14],17%
same,%Inh,[15]; [21],10%
same,%Inh,[16],0%
same,%Inh,[17],0%
same,%Inh,[18],46%
same,%Inh,[19],76%
same,%Inh,[20],0%
CS(=O)(=O)CCNCc1nc(-c2ccc3ncnc(Nc4ccc5c(cnn5Cc5ccccc5)c4)c3c2)cs1.Cl.Cl [GW569716],%Inh,[1],20%
same,%Inh,[2],0%
same,%Inh,[3],0%
same,%Inh,[4],0%
same,%Inh,[5],9%
same,%Inh,[6],0%
same,%Inh,[7],0%
same,%Inh,[8],1%
same,%Inh,[9],0%
same,%Inh,[10],0%
same,%Inh,[11],41%
same,%Inh,[12],0%
same,%Inh,[13],0%
same,%Inh,[14],0%
same,%Inh,[15]; [21],0%
same,%Inh,[16],18%
same,%Inh,[17],0%
same,%Inh,[18],0%
same,%Inh,[19],0%
same,%Inh,[20],0%
O=C1NC(=O)C(c2ccc(Cl)cc2)=C1Nc1ccc(O)cc1 [SB-340867],%Inh,[1],0%
same,%Inh,[2],0%
same,%Inh,[3],6%
same,%Inh,[4],0%
same,%Inh,[5],0%
same,%Inh,[6],0%
same,%Inh,[7],0%
same,%Inh,[8],0%
same,%Inh,[9],0%
same,%Inh,[10],0%
same,%Inh,[11],0%
same,%Inh,[12],0%
same,%Inh,[13],0%
same,%Inh,[14],29%
same,%Inh,[15]; 1 µM,0%
same,%Inh,[16],9%
same,%Inh,[17],0%
same,%Inh,[18],0%
same,%Inh,[19],0%
same,%Inh,[20],0%
NS(=O)(=O)c1cccc(N/C=C2\C(=O)Nc3ccc(S(=O)(=O)Cc4c(Cl)cccc4Cl)cc32)c1 [GSK398099],%Inh,[1],12%
same,%Inh,[2],0%
same,%Inh,[3],0%
same,%Inh,[4],0%
same,%Inh,[5],0%
same,%Inh,[6],35%
same,%Inh,[7],18%
same,%Inh,[8],0%
same,%Inh,[9],0%
same,%Inh,[10],0%
same,%Inh,[11],0%
same,%Inh,[12],0%
same,%Inh,[13],0%
same,%Inh,[14],0%
same,%Inh,[15]; [21],20%
same,%Inh,[16],4%
same,%Inh,[17],0%
same,%Inh,[18],0%
same,%Inh,[19],0%
same,%Inh,[20],12%
O=C(Nc1n[nH]c2nc(-c3ccco3)c(Br)cc12)C1CCN(Cc2ccccc2)C1.O=C(O)[C@H](O)[C@@H](O)C(=O)O (stereo not drawn) [SB-742034],%Inh,[1],0%
same,%Inh,[2],10%
same,%Inh,[3],7%
same,%Inh,[4],6%
same,%Inh,[5],0%
same,%Inh,[6],0%
same,%Inh,[7],8%
same,%Inh,[8],0%
same,%Inh,[9],42%
same,%Inh,[10],0%
same,%Inh,[11],0%
same,%Inh,[12],11%
same,%Inh,[13],42%
same,%Inh,[14],97.8%
same,%Inh,[15]; 1 µM,72%
same,%Inh,[16],0%
same,%Inh,[17],7%
same,%Inh,[18],30%
same,%Inh,[19],32%
same,%Inh,[20],25%
